Test [1] concerns XIP peptide (Xip251-270) binding. Put plainly: small-molecule binders of XIP peptide, primary screen, biochemical, small-molecule microarray, fluorescence 635/667 nm, 0.1 µg/mL protein (AID 1182). The settings on record: fluorescent protein binding, 635 nm, higher = more signal, called active from +8 up or from −8 down.
Test [2] relates to XIP peptide (Xip251-270). Description: small-molecule binders of XIP peptide, primary screen, biochemical, small-molecule microarray, fluorescence 635/667 nm, 0.5 µg/mL protein (AID 1183). The settings on record: small-molecule microarray binding, fluorescence 635 nm; higher = more signal.
Test [3] in a line: Plasmodium falciparum growth inhibition, primary screen, strain 3D7, DAPI fluorescence, 100 nL (AID 1184).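 Note: parasites grown inside human red blood cells in medium with human serum.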 The settings on record: P. falciparum 3D7 growth, 3 d, higher = more signal.
In test [4] the target is Homeobox protein Hox-A13 (Mus musculus) (UniProt Q62424). Description: inhibitors of HoxA13-DNA binding, primary screen, biochemical, fluorescence polarization, labeled oligonucleotide (AID 1185). The settings on record: 15 min, higher = more signal, called active from +8 up or from −8 down. On the technique in general: Fluorescence polarisation rises when a labelled molecule tumbles more slowly, as on binding a larger partner.
Chain of Homeobox protein Hox-A13 (Mus musculus) (Q62424 whole entry, looked up): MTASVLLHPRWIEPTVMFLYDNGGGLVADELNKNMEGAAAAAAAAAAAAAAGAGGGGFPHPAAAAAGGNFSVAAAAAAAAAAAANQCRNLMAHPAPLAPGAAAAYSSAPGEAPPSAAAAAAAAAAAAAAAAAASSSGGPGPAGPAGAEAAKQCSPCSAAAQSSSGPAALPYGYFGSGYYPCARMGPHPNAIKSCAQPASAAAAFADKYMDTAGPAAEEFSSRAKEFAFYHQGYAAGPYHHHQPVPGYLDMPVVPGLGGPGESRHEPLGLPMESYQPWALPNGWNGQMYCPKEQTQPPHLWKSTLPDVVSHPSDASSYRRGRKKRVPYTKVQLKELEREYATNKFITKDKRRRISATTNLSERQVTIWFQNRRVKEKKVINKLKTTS

Test [5] can be described thus: inhibitors of hydroxyurea-induced Chk1 phosphorylation, primary screen, imaging, HeLa, phospho-Chk1 antibody, percent positive cells (AID 1186). The settings on record: hydroxyurea-induced phospho-Chk1 immunofluorescence imaging, higher = more signal.
Test [6] in a line: inhibitors of hydroxyurea-induced Chk1 phosphorylation, primary screen, imaging, HeLa, phospho-Chk1 nuclear intensity (AID 1187). The settings on record: hydroxyurea-induced phospho-Chk1 immunofluorescence imaging, higher = more signal.

Activity calls are given as the source filed them. Unless noted, the rule behind the calls is not given here.

Regarding `CCOC(=O)C[C@H]1[C@H](OC(=O)c2ccc(-c3ccccc3)cc2)[C@@H](NC(=O)Cc2ccc(OC)cc2)c2cc(OCCCO)ccc2N1C(=O)Cc1ccc(OC)cc1`, the values for the composite z-score in test [1] and in test [2] were 0.0878 (inactive) and -0.015, respectively. The z-score in test [3] is -1.18; in test [4] it was -1.32 (inactive); in test [5] it was -0.366 (inactive); in test [6], 0.0566 (inactive).

For `C=C[C@H](C)[C@H](OC(=O)Nc1ccc(OC)cc1)c1ccc(OCCO)cc1`, the values for the composite z-score in test [1] and in test [2] were 0.526 (inactive) and -0.0503, respectively. Besides, the z-score in test [3] is -1.15; in test [4], -4.59 (inactive); in test [5] it was -0.806 (inactive); in test [6], -0.261 (inactive).

Consider `CC1(C)C(=O)C(c2ccccc2)=C2CN3C(=O)N(CCc4ccccc4)C(=O)C3(Cc3ccc(C(F)(F)F)cc3)C=C21` (configuration not stated), for which the composite z-score in test [1] is 0.251 (inactive); in test [2] it was 0.279. Moreover, the z-score in test [3] was -0.745; in test [4], -1.55 (inactive); in test [5] it was 0.175 (inactive); in test [6], 0.0024 (inactive).

For the compound `[N-]=[N+]=NCc1ccccc1C[C@@]1(C(=O)N2CCCCC2)N=C(c2ccc(OCCCO)cc2)O[C@@H]1c1ccccc1CN=[N+]=[N-]`, the composite z-score in test [1] was 0.0378 (inactive); in test [2], -0.0651. Besides, the z-score in test [3] was -2.55; in test [4], 0.301 (inactive); in test [5] it was -0.382 (inactive); in test [6], -0.903 (inactive).

Regarding `Cc1cccc([C@H]2C[C@H]3C(Br)=C[C@@H]2C(=O)[C@]32CO2)c1`, the composite z-score in test [1] is -0.409 (inactive); in test [2], -0.848. The z-score in test [3] was -0.528; in test [4], -1.65 (inactive); in test [5] it was 0.139 (inactive); in test [6] it was -0.0027 (inactive).

With `CCCCCN1CC=CC23O[C@@H]4C=CCOC(=O)[C@@H]4[C@H]2C(=O)N(CCO)[C@@H]3C1=O` (some centres not stated), the results for the composite z-score in test [1] and in test [2] were 0.647 (inactive) and -0.311, respectively. Further, the z-score in test [3] was 1.34; in test [4], -3.88 (inactive); in test [5] it was -0.542 (inactive); in test [6], -0.562 (inactive).

As for `NC(=O)NCC#Cc1ccc2c(c1)[C@]1(C(=O)N2)[C@H](C(=O)N2CCN(c3ncccn3)CC2)[C@H]2C(=O)O[C@H](c3ccccc3)[C@H](c3ccccc3)N2[C@@H]1c1ccc(OCCO)cc1`, the composite z-score is -0.134 (inactive) in test [1] and 0.193 in test [2]. Moreover, the z-score was -0.232 in test [3], -1.02 (inactive) in test [4], -0.216 (inactive) in test [5] and -0.0071 (inactive) in test [6].

Turning to `C=C(/C(=C/C[C@H](OC(=O)c1ccncc1)c1ccccc1OCCO)c1cnc2ccccc2c1)C(C)C`, the composite z-score in test [1] is -0.0266 (inactive); in test [2] it was 0.615. For the same compound, the z-score is -2.96 in test [3], -4.2 (inactive) in test [4], 0.39 (inactive) in test [5] and 0.0188 (inactive) in test [6].

As for `COc1ccc([Si](C)(C)[C@H]2[C@H](CCO)O[C@@]3(C(=O)N(Cc4ccccc4)c4ccc(N5CCOC5=O)cc43)[C@@H]2C)cc1`, the composite z-score is 0.16 (inactive) in test [1] and 0.52 in test [2]. For the same compound, the z-score was -1.75 in test [3], -3.27 (inactive) in test [4], -0.796 (inactive) in test [5] and -0.721 (inactive) in test [6].

For `C=CCNC(=O)[C@@H]1[C@H]2C(=O)O[C@H](c3ccccc3)[C@H](c3ccccc3)N2[C@H](c2ccc(OCCO)cc2)[C@@]12C(=O)N(C(=O)OCCOC)c1ccc(C#CCCO)cc12`, the composite z-score in test [1] is 0.649 (inactive); in test [2] it was 0.69. The z-score in test [3] was -1.56; in test [4], -1.19 (inactive); in test [5], -0.604 (inactive); in test [6], -0.826 (inactive).

As for `CN1C(=O)C2C=CC(C(O)c3ccc(I)cc3)N(Nc3ccccc3)C2C1=O` (configuration not stated), the composite z-score was 0.56 (inactive) in test [1] and 0.755 in test [2]. The z-score in test [3] is -0.371; in test [4], -4.54 (inactive); in test [5], 0.178 (inactive); in test [6], 0.0306 (inactive).

As to `NC(=O)[C@H]1[C@@H]2C(=O)O[C@@H](c3ccccc3)[C@@H](c3ccccc3)N2[C@@H](c2ccc(O)cc2)[C@]12C(=O)Nc1ccccc12`, the composite z-score is -0.367 (inactive) in test [1] and -0.764 in test [2]. The z-score in test [3] was 0.428; in test [4] it was -5.09 (inactive); in test [5] it was -0.154 (inactive); in test [6], -0.112 (inactive).

`CCOC(=O)C1=C[C@@H](c2ccccc2)N(S(=O)(=O)c2ccc(C)cc2)[C@H]1c1ccccc1`: the composite z-score was 0.598 (inactive) in test [1] and 0.303 in test [2]. In addition, the z-score in test [3] is -0.346; in test [4], 0.0724 (inactive); in test [5], 0.667 (inactive); in test [6], 0.529 (inactive).

Take `[N-]=[N+]=NC[C@H](Cc1ccccc1)NC(=O)c1ccccc1`: the composite z-score is -0.359 (inactive) in test [1] and 0.108 in test [2]. The z-score in test [3] is -0.855; in test [4], -0.271 (inactive); in test [5] it was 0.0506 (inactive); in test [6], 0.216 (inactive).

With `COc1cc(NN2C(C(O)c3ccccc3)C=CC3C(=O)N(C)C(=O)C32)cc(OC)c1OC` (configuration not stated), the figures for the composite z-score in test [1] and in test [2] were 0.561 (inactive) and 0.346, respectively. The z-score in test [3] was -0.312; in test [4], -3.23 (inactive); in test [5], -0.36 (inactive); in test [6], -0.516 (inactive).

Take `CC(C)C[C@@H]1NC(=O)[C@@]23C(=O)N[C@@H](Cc4ccccc4)C2[C@H](C)[C@@]2(C)O[C@H]2C3/C=C/C/C=C\CNC(=O)[C@@H](C)NC1=O` (some centres not stated): the values for the composite z-score in test [1] and in test [2] were 0.772 (inactive) and 0.649, respectively. For the same compound, the z-score was -1.65 in test [3], -4.91 (inactive) in test [4], -0.674 (inactive) in test [5] and -0.734 (inactive) in test [6].

For `C=C(C)C1CCC(C(O)C2C=CC3C(=O)N(C)C(=O)C3N2Nc2cc(OC)c(OC)c(OC)c2)CC1` (configuration not stated), the composite z-score in test [1] was 0.287 (inactive); in test [2], 0.596. Besides, the z-score is -0.593 in test [3], -5.2 (inactive) in test [4], -0.113 (inactive) in test [5] and -0.431 (inactive) in test [6].

The values are drawn from PubChem BioAssay.
